The values below come from PubChem BioAssay (NCI).

Compounds without any hit were thinned out: in the full panel of roughly 83,000, 20% have a hit.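 A percent growth of 40 corresponds to 60% growth inhibition; 0 means no net growth; -100 means all cells died. Active threshold: below 10.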 Values without a mark were called inactive. The source made the active and inactive calls.

What all share (test): NCI-60 one-dose screen, 48 h (100 = growth as untreated, 0 = no growth, -100 = all killed)
One experiment concerns K-562 leukemia. Particulars: 10 µM unless noted.
In a further experiment the test system is MALME-3M melanoma. Particulars: 10 µM unless noted.
For another experiment, the system named is MDA-MB-231 breast. The note with it: 10 µM unless noted.
Another experiment deals with RXF 393 renal. Particulars: 10 µM unless noted.
In the next experiment the test system is SF-268 CNS. Particulars: 10 µM unless noted.
Another experiment deals with SF-295 CNS. Particulars: 10 µM unless noted.
The subject of the next experiment is SF-539 CNS. Particulars: 10 µM unless noted.
A further experiment concerns UACC-257 melanoma. Particulars: 10 µM unless noted.
For a further experiment, the system named is M14 melanoma. The note with it: 10 µM unless noted.
In a further experiment the test system is HCT-15 colon. The note with it: 10 µM unless noted.
A further experiment has as its system HT29 colon. Particulars: 10 µM unless noted.
Another experiment deals with SNB-75 CNS. The note with it: 10 µM unless noted.
A further experiment relates to SNB-19 CNS. Particulars: 10 µM unless noted.
In the next experiment the test system is U251 CNS. The note with it: 10 µM unless noted.
A further experiment relates to PC-3 prostate. Particulars: 10 µM unless noted.
Another experiment concerns SK-MEL-5 melanoma. The note with it: 10 µM unless noted.
The next experiment relates to LOX IMVI melanoma. Particulars: 10 µM unless noted.
Another experiment relates to SK-MEL-28 melanoma. Particulars: 10 µM.
A further experiment relates to SK-MEL-2 melanoma. Particulars: 10 µM unless noted.
The subject of a further experiment is UACC-62 melanoma. The note with it: 10 µM unless noted.

`Cc1ccc2cccc(Oc3ccc(Nc4ncnc5onc(-c6ccccc6)c45)cc3)c2n1`: the growth is 76.7% in the experiment with K-562 leukemia; 84.1% in the experiment on MALME-3M melanoma; 72.2% in the experiment with MDA-MB-231 breast; 82.8% in the experiment on RXF 393 renal; 91.4% in the experiment on SF-268 CNS; 88.1% in the experiment with SF-295 CNS. Moreover, the growth was 79.8% in the experiment on SF-539 CNS; 89% in the experiment on UACC-257 melanoma; 84% in the experiment with M14 melanoma; 43.4% in the experiment with HCT-15 colon; 57.2% in the experiment with HT29 colon; 78.1% in the experiment with SNB-75 CNS. Besides, the growth is 92.3% in the experiment on SNB-19 CNS; 70% with U251 CNS; 58.5% in the experiment on PC-3 prostate; 46.3% in the experiment on SK-MEL-5 melanoma; 56.5% in the experiment on LOX IMVI melanoma; 80.1% in the experiment with SK-MEL-28 melanoma. In addition, in the experiment on SK-MEL-2 melanoma, the growth was 94%.

In the case of `O=C(Nc1ccc(Cl)cc1)N1CCN(c2ccc3nncn3n2)CC1`, the growth in the experiment on K-562 leukemia is -61.1% (active); in the experiment with MALME-3M melanoma it was -86.8% (active); with MDA-MB-231 breast, -55.5% (active); with RXF 393 renal, -81.2% (active); with SF-268 CNS, -48.1% (active); with SF-295 CNS, -87.2% (active). The growth was -86.7% (active) in the experiment on SF-539 CNS; -68.9% (active) with UACC-257 melanoma; -87.1% (active) in the experiment on M14 melanoma; 0.448% (active) with HCT-15 colon; -28.6% (active) in the experiment with HT29 colon; -68.9% (active) with SNB-75 CNS. Besides, the growth in the experiment on SNB-19 CNS is 80.3%; with U251 CNS, -74.7% (active); in the experiment on PC-3 prostate, 16.4%; in the experiment with SK-MEL-5 melanoma it was -98.4% (active); in the experiment with UACC-62 melanoma it was -88.3% (active); in the experiment on SK-MEL-28 melanoma, -95.5% (active). Also, in the experiment with SK-MEL-2 melanoma, the growth was 22%.

As for `O=S(=O)(c1ccc(NC(=S)NC23CC4CC(CC(C4)C2)C3)cc1)N1CCCCC1`, the growth was 7.73% (active) with K-562 leukemia; 86.5% in the experiment on MALME-3M melanoma; 102% with MDA-MB-231 breast; 115% in the experiment on RXF 393 renal; 66.6% with SF-268 CNS; 58.1% in the experiment on SF-295 CNS. Also, the growth in the experiment with SF-539 CNS is 107%; in the experiment on UACC-257 melanoma it was 96.9%; with M14 melanoma, 72.3%; in the experiment on HCT-15 colon it was 82.8%; in the experiment with HT29 colon, 94.1%; in the experiment with SNB-75 CNS, 93.3%. Further, the growth in the experiment on SNB-19 CNS was 99.9%; with U251 CNS, 85.2%; in the experiment with PC-3 prostate, 8.79% (active); with SK-MEL-5 melanoma, 87.7%; in the experiment on LOX IMVI melanoma, 96.9%; in the experiment with SK-MEL-28 melanoma, 95%. Besides, the growth in the experiment on SK-MEL-2 melanoma is 106%.

Regarding `O=C(Nc1ccc(I)cc1F)c1cc(Cl)ccc1O`, the growth in the experiment on K-562 leukemia was 8.14% (active); with MALME-3M melanoma, -28.9% (active); in the experiment with MDA-MB-231 breast it was -17.6% (active); in the experiment with RXF 393 renal it was 1.47% (active); in the experiment on SF-268 CNS it was 5.87% (active); in the experiment on SF-295 CNS, -62.8% (active). In addition, the growth was 2.65% (active) in the experiment with SF-539 CNS; -18.1% (active) in the experiment with UACC-257 melanoma; -22% (active) in the experiment with M14 melanoma; 2.58% (active) in the experiment with HCT-15 colon; 33.5% in the experiment with HT29 colon; -24.3% (active) with SNB-75 CNS. Besides, the growth in the experiment with SNB-19 CNS is 18.6%; in the experiment with U251 CNS it was 0.895% (active); in the experiment on PC-3 prostate, 3.02% (active); in the experiment on UACC-62 melanoma it was -18.8% (active); with LOX IMVI melanoma, 0.0612% (active); with SK-MEL-28 melanoma it was -4.2% (active). Besides, the growth with SK-MEL-2 melanoma is -30.8% (active).

For `CCOc1ccc(-c2nonc2NC(=O)c2cccc(C)c2)cc1OCC`, the growth with K-562 leukemia was 11%; in the experiment with MALME-3M melanoma, 59.6%; with MDA-MB-231 breast, 76.5%; with RXF 393 renal, 65.3%; with SF-268 CNS, 84.1%; in the experiment with SF-295 CNS, 27.8%. Moreover, the growth in the experiment on SF-539 CNS was 80.8%; in the experiment on UACC-257 melanoma it was 89.4%; in the experiment on M14 melanoma, 71.3%; in the experiment on HCT-15 colon, 65.2%; in the experiment on HT29 colon, 28.3%; in the experiment with SNB-75 CNS it was 89.2%. In addition, the growth in the experiment on SNB-19 CNS is 90.7%; with U251 CNS, 75%; in the experiment on PC-3 prostate it was 27.4%; in the experiment with SK-MEL-5 melanoma it was 35.2%; with UACC-62 melanoma it was 78.4%; in the experiment with SK-MEL-28 melanoma, 89.5%. Further, the growth in the experiment on SK-MEL-2 melanoma was 88.6%.

For `O=C(/C=C/c1cccc(Cl)c1)OCc1ccc2cc1OCC#C/C=C\C#CCO2`, the growth in the experiment with K-562 leukemia is 81.9%; in the experiment on MALME-3M melanoma, 99.7%; in the experiment with MDA-MB-231 breast, 90.7%; with RXF 393 renal it was 101%; with SF-268 CNS, 106%; in the experiment with SF-295 CNS, 109%. Besides, the growth in the experiment with SF-539 CNS is 100%; with UACC-257 melanoma, 88.8%; in the experiment with M14 melanoma, 103%; in the experiment on HCT-15 colon, 102%; with HT29 colon it was 89.3%; in the experiment on SNB-75 CNS, 80.9%. Moreover, the growth was 93.9% in the experiment with SNB-19 CNS; 102% in the experiment on U251 CNS; 96.2% in the experiment on PC-3 prostate; 106% in the experiment on SK-MEL-5 melanoma; 89.2% with UACC-62 melanoma; 88.4% in the experiment on LOX IMVI melanoma. Also, in the experiment with SK-MEL-2 melanoma, the growth is 113%.

For `COc1ccc(C(=O)Nc2ccc3nc(N4CCCCC4)cc(C)c3c2)cc1OC`, the growth in the experiment on K-562 leukemia is -18.6% (active); with MALME-3M melanoma it was 64.8%; in the experiment on MDA-MB-231 breast it was 48.3%; with RXF 393 renal, 92.3%; in the experiment with SF-268 CNS, 89.5%; in the experiment on SF-295 CNS it was 48.6%. The growth was 82.2% in the experiment on SF-539 CNS; 102% with UACC-257 melanoma; 83.9% with M14 melanoma; 31.6% with HCT-15 colon; 20.8% in the experiment on HT29 colon; 102% with SNB-75 CNS. For the same compound, the growth in the experiment with SNB-19 CNS is 109%; in the experiment on U251 CNS, 69.3%; in the experiment with PC-3 prostate, 45.1%; with SK-MEL-5 melanoma, 88.1%; in the experiment on UACC-62 melanoma, 98.5%; in the experiment on SK-MEL-28 melanoma, 94.5%. Also, the growth in the experiment with SK-MEL-2 melanoma is 119%.

Consider `Nc1nc(-c2cnccn2)nn1-c1nc2ccccc2s1`, for which the growth in the experiment on K-562 leukemia is 93.9%; with MALME-3M melanoma it was 104%; with MDA-MB-231 breast it was 95.4%; in the experiment on RXF 393 renal, 110%; in the experiment on SF-268 CNS, 99.2%; in the experiment on SF-295 CNS, 103%. Moreover, the growth in the experiment with SF-539 CNS was 101%; with UACC-257 melanoma, 99.1%; with M14 melanoma, 99.2%; with HCT-15 colon, 103%; in the experiment with HT29 colon, 99.7%; in the experiment with SNB-75 CNS, 96.4%. Also, the growth with SNB-19 CNS is 98.2%; in the experiment with U251 CNS it was 93.5%; in the experiment with PC-3 prostate, 99.4%; in the experiment with SK-MEL-5 melanoma, 92.2%; in the experiment with LOX IMVI melanoma it was 105%; in the experiment on SK-MEL-28 melanoma it was 104%. Besides, in the experiment on SK-MEL-2 melanoma, the growth is 99.5%.
